The supplement of paper PMC3545927
This is one part of the list. The true hit rate is not given.

Target: furin, P09958
Experiment: furin cleavage Z-score vs untreated control; higher = more cleavage, active = 3.5 or more, inactive = 1 or less, 8 variable residues between constant flanks
Method in brief: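 Read counts from sequencing released DNA gave abundance for each bead-bound 8-mer peptide–cDNA fusion cut by purified furin over 7.5, 15 or 30 min. The cleavage Z-score compares log counts with furin-free reactions after lowess adjustment and median absolute deviation scaling.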
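Note: purified furin at 1:10 enzyme:substrate in 50 mM HEPES pH 7.5.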

furin, P09958, sequence (P09958 whole entry): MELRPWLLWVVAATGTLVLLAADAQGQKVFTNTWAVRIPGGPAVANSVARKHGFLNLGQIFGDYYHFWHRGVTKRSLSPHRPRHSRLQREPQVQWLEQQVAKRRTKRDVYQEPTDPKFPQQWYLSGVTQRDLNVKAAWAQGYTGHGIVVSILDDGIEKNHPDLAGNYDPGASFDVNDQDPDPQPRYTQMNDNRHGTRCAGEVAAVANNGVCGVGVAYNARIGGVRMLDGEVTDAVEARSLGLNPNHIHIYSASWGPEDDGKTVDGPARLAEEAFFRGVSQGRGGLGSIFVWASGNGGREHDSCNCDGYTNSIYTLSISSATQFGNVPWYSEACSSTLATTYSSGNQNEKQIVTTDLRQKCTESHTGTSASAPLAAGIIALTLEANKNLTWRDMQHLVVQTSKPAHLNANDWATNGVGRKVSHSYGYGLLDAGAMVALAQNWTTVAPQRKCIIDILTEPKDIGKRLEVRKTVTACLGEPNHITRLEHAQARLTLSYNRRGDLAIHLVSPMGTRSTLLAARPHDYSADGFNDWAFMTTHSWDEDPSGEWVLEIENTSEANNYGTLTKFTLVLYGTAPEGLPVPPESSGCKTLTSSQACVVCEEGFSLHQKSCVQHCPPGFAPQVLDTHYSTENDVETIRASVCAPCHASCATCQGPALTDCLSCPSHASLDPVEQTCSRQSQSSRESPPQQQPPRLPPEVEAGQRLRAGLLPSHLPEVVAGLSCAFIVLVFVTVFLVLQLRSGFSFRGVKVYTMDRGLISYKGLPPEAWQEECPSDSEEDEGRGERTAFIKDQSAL

Sequence	furin cleavage Z-score (7.5 min)	furin cleavage Z-score (15 min)	furin cleavage Z-score (30 min)
CAPSWGPTDPAGNASASA [HC213]	-0.72 (inactive)	-1.18 (inactive)	1.35
CALGPRFKRLAGNASASA [FS-269]	9.05 (active)	10.1 (active)	9.85 (active)
CAWGSRFKKLAGNASASA [FS-317]	0.17 (inactive)	-0.284 (inactive)	0.58 (inactive)
CAWGNRFKKLAGNASASA [FS-315]	-1.19 (inactive)	0.33 (inactive)	-1.11 (inactive)
CAWGPRFKRLAGNASASA [FS-209]	6.86 (active)	8.43 (active)	8.5 (active)
CAHSKKKCDEAGNASASA [HC858]	0.938 (inactive)	-0.00521 (inactive)	-0.176 (inactive)
CASPPCSAHLAGNASASA [HC2499]	1.04	-0.446 (inactive)	0.95 (inactive)
CAYVCCSMSYAGNASASA [HC1989]	0.374 (inactive)	-0.0389 (inactive)	0.11 (inactive)
CAVVSCSMSYAGNASASA [HC2037]	0.59 (inactive)	-1.65 (inactive)	0.705 (inactive)
CAGPKDQKRSAGNASASA [FS-1002]	0.96 (inactive)	0.905 (inactive)	0.353 (inactive)
CAPVPRQRRPAGNASASA [FS-557]	1.31	0.43 (inactive)	-0.0302 (inactive)
CARVYRQKRSAGNASASA [FS-561]	12.1 (active)	12.4 (active)	9.77 (active)
CAPVFRQKRSAGNASASA [FS-620]	14.1 (active)	12.3 (active)	9.55 (active)
CAPVPCHRPSAGNASASA [HC2319]	0.318 (inactive)	1.19	0.255 (inactive)
CAPVPRQKRSAGNASASA [FS-1387]	10.9 (active)	10.8 (active)	8.52 (active)
CAIHRRTPRSAGNASASA [FS-1213]	10.3 (active)	8.47 (active)	7.15 (active)
CATTPCSGSLAGNASASA [HC1925]	-0.297 (inactive)	-1.38 (inactive)	-1.27 (inactive)
CAMEEPSQHLAGNASASA [HC20]	-0.193 (inactive)	1.35	1.68
CAIHHRQKRSAGNASASA [FS-540]	12 (active)	10.4 (active)	9.65 (active)
CAELQRQKRSAGNASASA [FS-762]	10.3 (active)	11.5 (active)	9.23 (active)
CASLLKVPYFAGNASASA [HC613]	-0.873 (inactive)	0.367 (inactive)	-0.906 (inactive)
CAPARRNRRAAGNASASA [FS-837]	8.23 (active)	9.65 (active)	8.04 (active)

Sequence	furin cleavage Z-score (7.5 min)	furin cleavage Z-score (15 min)	furin cleavage Z-score (30 min)
CAPARRSVLAAGNASASA [FS-1987]	-0.364 (inactive)	-0.766 (inactive)	-0.871 (inactive)
CAPGEINRVAAGNASASA [HC1610]	0.342 (inactive)	1.78	0.355 (inactive)
CAVASRNRRAAGNASASA [FS-147]	13.1 (active)	12.8 (active)	9.83 (active)
CALTTTQWQVAGNASASA [HC494]	0.00411 (inactive)	-0.467 (inactive)	0.941 (inactive)
CACEIYGACYAGNASASA [HC1593]	-1.5 (inactive)	-1.53 (inactive)	-2.18 (inactive)
CAPISRPRRRAGNASASA [FS-1648]	7.6 (active)	8.41 (active)	6.07 (active)
CAPISYLKGSAGNASASA [HC739]	0.299 (inactive)	-0.469 (inactive)	-0.42 (inactive)
CAGSPRPRRRAGNASASA [FS-436]	7.08 (active)	9.3 (active)	7.64 (active)
CALAARPRRRAGNASASA [FS-815]	4.52 (active)	6.47 (active)	5.7 (active)
CAEVYTSTWVAGNASASA [HC2189]	0.0489 (inactive)	-1.01 (inactive)	-0.826 (inactive)
CAESEVPCHRAGNASASA [HC2457]	-0.0892 (inactive)	0.0197 (inactive)	0.878 (inactive)
CAMLECSQHLAGNASASA [HC1685]	-0.00687 (inactive)	-0.291 (inactive)	-0.319 (inactive)
CALPAILSPGAGNASASA [HC1102]	-0.355 (inactive)	-0.501 (inactive)	-0.653 (inactive)
CATTPNSGSWAGNASASA [HC58]	-0.658 (inactive)	-1.14 (inactive)	-1.83 (inactive)
CAMDARHKRGAGNASASA [FS-364]	6.41 (active)	8.49 (active)	7.7 (active)
CAHFQRVKRGAGNASASA [FS-1335]	7.42 (active)	6.93 (active)	6.76 (active)
CAKYGRVKRGAGNASASA [FS-1354]	0.448 (inactive)	0.71 (inactive)	0.194 (inactive)
CASHLRVKRGAGNASASA [FS-1280]	7.98 (active)	7.64 (active)	6.42 (active)
CAMLRRTKRGAGNASASA [FS-691]	-0.133 (inactive)	-0.069 (inactive)	0.376 (inactive)
CASADLVVRGAGNASASA [FS-89]	0.299 (inactive)	-0.542 (inactive)	-0.0754 (inactive)
CATTPCSWSWAGNASASA [HC1888]	-2.26 (inactive)	-1.57 (inactive)	0.135 (inactive)
CAWPAPQGSRAGNASASA [HC716]	1.18	-0.57 (inactive)	0.187 (inactive)
